Mcl1-Noxa inh: Mcl-1/Noxa interaction inhibition; Q07820; TR-FRET Mcl-1/Noxa peptide binding, 2 h; inhibition, % at 21.7 µM; 1.5% of 220,000 active;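 active = compounds that cut the protein-peptide binding signal by more than 50% relative to plate controls in a single-dose test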;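 also: His-tagged Mcl-1 with rhodamine Noxa BH3 peptide and terbium anti-His antibody; 0% = Mcl-1 plus Noxa peptide wells and 100% = peptide-only wells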
Target sequence (Q07820 whole entry, looked up): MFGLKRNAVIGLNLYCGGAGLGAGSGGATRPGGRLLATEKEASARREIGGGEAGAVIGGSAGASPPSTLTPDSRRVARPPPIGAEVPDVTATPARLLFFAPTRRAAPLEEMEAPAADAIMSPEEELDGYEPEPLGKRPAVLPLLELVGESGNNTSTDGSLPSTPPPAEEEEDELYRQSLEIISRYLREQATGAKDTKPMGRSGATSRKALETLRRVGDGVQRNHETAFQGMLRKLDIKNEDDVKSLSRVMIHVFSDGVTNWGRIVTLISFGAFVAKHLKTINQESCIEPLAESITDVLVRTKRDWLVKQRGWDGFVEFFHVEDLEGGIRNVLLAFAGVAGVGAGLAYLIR
L929 necroptosis: L929 zVAD cell death inhibition; L929 zVAD necroptosis rescue, ATP luminescence, 24 h; with zVAD 60 µM; viability rescue, % at 10 µM; 0.38% of 220,000 active; AID 1377;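 active = activation, scaled between plate controls, above about 75%, limit read from the data; inactive = activation under that limit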;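 also: 0% = zVAD with DMSO and 100% = DMSO alone without zVAD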
TNF death inh: TNF-alpha cell death inhibition in Jurkat FADD-/- cells. AID 463075. activation (protection from cell death), % at 10 µM. 0.068% of 220,000 active. Jurkat FADD-/- TNF necroptosis rescue, ATP luminescence, 24 h; 0 = TNF only, 100 = no-TNF cells;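 active = activation, meaning protection from cell death, of at least 50% relative to plate controls; inactive = activation below 50%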;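 also: necroptosis triggered by 40 ng/mL TNF-alpha added together with compound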
MCL1 BIM primary: inhibitors of human MCL1 binding to BIM-BH3 peptide | Q07820 | GST-MCL1 / FITC-Bim-BH3 fluorescence polarization | inhibition, % at 10.9 µM | 0.68% of 320,000 active;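 active = inhibition above the mean inhibition of all tested compounds plus 3 SD, set per campaign, cut at about 40% in these data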;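 also: 0% = DMSO wells and 100% = unlabeled Bim-BH3 peptide control; higher means more loss of mP so more displacement of Bim peptide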
Mcl1-Bid inh: disrupts binding of human Mcl-1 to Bid peptide; inhibition, % at 21.7 µM; 0.97% of 220,000 active; TR-FRET Mcl-1/Bid-Dy647 peptide binding, 1536-well;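 active = compounds that cut the binding signal by more than half at the single screening dose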;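 also: His-tagged Mcl-1 with europium anti-His antibody binding Bid BH3 peptide; 0% = Mcl-1 plus peptide wells and 100% = peptide-only wells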
Bim-Mcl-1: disrupts Bim peptide binding to human Mcl-1. Bead-based flow cytometry, Bim peptide-Mcl-1 binding. inhibition, % at 10 µM. 0.1% of 190,000 active. AID 1009; in the data active = inhibition above about 40%;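 also: 0% = no compound tracer wells and 100% = peptide blocker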
Bcl-xL conf: Bcl-xL (human) inhibition, MCL1 counter-screen confirmation. shares compounds with MCL1 BIM primary. inhibition, % at 10.9 µM. GST-Bcl-xL / FITC-Bim BH3 peptide FP binding. AID 2166. 54% of 1,700 active;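 active = inhibition above a cutoff equal to the mean inhibition of all tested compounds plus 3 SD, cut at about 30% in these data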;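 also: 0% = DMSO wells and 100% = unlabeled Bim BH3 control peptide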
Target sequence (Q07817 whole entry, looked up): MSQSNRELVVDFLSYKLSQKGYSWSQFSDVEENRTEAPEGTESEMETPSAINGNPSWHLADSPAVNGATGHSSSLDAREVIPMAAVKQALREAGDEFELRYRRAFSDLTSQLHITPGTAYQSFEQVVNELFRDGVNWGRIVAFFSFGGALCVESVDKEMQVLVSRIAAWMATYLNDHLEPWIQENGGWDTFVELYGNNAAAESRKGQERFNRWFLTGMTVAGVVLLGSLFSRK
MCL1 inh confirm: confirmation of human MCL1 and BIM-BH3 interaction inhibitors. inhibition, % at 10.9 µM. shares compounds with MCL1 BIM primary. AID 2168. 61% of 1,700 active. GST-MCL1 / FITC-Bim-BH3 fluorescence polarization;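 active = inhibition above the average of all tested compounds plus 3 SD, cut at about 40% in these data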;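 also: 0% = DMSO wells and 100% = unlabeled Bim-BH3 control peptide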
Numbers without * were called inactive; nt = no result shown; + = active, no number. The list is not random: actives were taken first. Their share in the collection is about 2.4%.

SMILES	Mcl1-Noxa inh	L929 necroptosis	TNF death inh	MCL1 BIM primary	Mcl1-Bid inh	Bim-Mcl-1	Bcl-xL conf	MCL1 inh confirm
Cc1ccc(NC(=O)CN2C(=O)N/C(=C/c3cccn3-c3ccc(C(=O)O)cc3)C2=O)cc1	102*	0	0	79*	44	9	41*	85*
COc1cccc(NC(=O)CSc2nnc(-c3ccco3)c(-c3ccco3)n2)c1	nt	nt	nt	49*	nt	nt	35*	64*
O=C(c1ccc(F)cc1)N1CCN(C(=O)c2ccc([N+](=O)[O-])cc2)CC1	18	3	0	1	2	0	nt	nt
O=C(O)C1CCN(S(=O)(=O)c2cccc3nonc23)CC1	nt	nt	nt	7	nt	nt	nt	nt
COc1ccc(C2C(C(=O)c3cccs3)=C(O)C(=O)N2c2nncs2)cc1 (stereo not given)	10	1	1	161*	-8	4	144*	165*
CN(C)/C=N/c1nc2nccc(-c3ccccc3)n2n1	10	-1	0	1	10	-2	nt	nt
CCc1cc(=O)oc2cc(C)cc(OCC(=O)NC3CCN(Cc4ccccc4)CC3)c12	nt	nt	nt	6	nt	nt	nt	nt
O=C(Cn1cnc2cc([N+](=O)[O-])ccc2c1=O)Nc1ccc(N2CCOCC2)cc1	37	0	-2	1	-23	nt	nt	nt
CCN(CC(=O)Nc1c(F)cccc1F)C(=O)/C=C/c1ccc2ccccc2n1	nt	nt	nt	86*	nt	nt	21	90*
O=c1[nH]c(CSc2nnc3ccccn23)nc2ccccc12	1	0	1	8	-30	-1	nt	nt
O=C1/C(=C/c2cccc([N+](=O)[O-])c2)Oc2cc(O)ccc21	nt	nt	nt	-5	nt	nt	nt	nt
CN1CCN(/N=C/c2c3ccccc3c(Cl)c3ccccc23)CC1	11	60	7	127*	-6	0	22	27
O=C(CSc1nnnn1C1CC1)Nc1cccc(S(=O)(=O)N2CCCC2)c1	nt	nt	nt	-3	nt	nt	nt	nt
O=c1nc(/C=C/c2ccc(-c3ccc(F)cc3)o2)cc(C(F)(F)F)[nH]1	14	1	0	44*	-17	13	40*	22
N#CC1=C(N)C(C#N)(C#N)[C@H](c2c(F)cccc2F)[C@H]2CC3(CC=C12)OCCO3	-4	0	-18	62*	-17	1	35*	34
CCC(=O)Nc1ccc(C(=O)COC(=O)c2nc3nccc(C)n3n2)cc1	nt	nt	nt	54*	nt	nt	1	52*
NS(=O)(=O)c1cc(C(=O)NC2CCSc3ccccc32)ccc1Cl (stereo not given)	nt	nt	nt	79*	nt	nt	30	70*
CN(C)CC(C(=O)c1ccccc1)c1ccccc1 (stereo not given)	14	7	-27	-5	6	0	nt	nt
O=C(Nc1ccc(F)cc1F)Nc1ccc(F)cc1F	11	1	14	7	-4	0	nt	nt
O=C1NC(=Nc2ccc(Cl)cc2)/C(=C/c2ccco2)S1	66*	1	2	90*	57*	4	38*	75*
c1ccc(Nc2ccccc2Nc2ccccn2)nc1	9	-1	-2	98*	3	-3	18	29
CC1(C)CC(=O)N(c2ccc(Cl)c(Cl)c2)C(=O)C1	nt	nt	nt	0	nt	nt	nt	nt
O=C1C(=Cc2ccco2)C(=O)c2ccccc21	35	1	-2	18	-50	0	nt	nt
CC(C)OCCOc1ccc2oc(-c3ccco3)cc(=O)c2c1	nt	nt	nt	2	nt	nt	nt	nt
CCOC(=O)[C@@H]1[C@H]2COc3cc(OC)ccc3[C@@H]2N2C(=O)N(c3cccc(Cl)c3)C(=O)[C@@]12C	nt	nt	nt	2	nt	nt	nt	nt
SMILES	Mcl1-Noxa inh	L929 necroptosis	TNF death inh	MCL1 BIM primary	Mcl1-Bid inh	Bim-Mcl-1	Bcl-xL conf	MCL1 inh confirm
Cc1ccc(/C=N/n2cnc3sc(-c4ccccc4)cc3c2=O)o1	13	1	0	67*	6	0	8	12
CCC(=O)OC1(C)C(=O)C=C2C=C(C3CC3)OC=C2C1=O (stereo not given)	nt	nt	nt	63*	nt	nt	25	31
CCOC(=O)c1cnc(COc2ccc(OC)cc2)[nH]c1=O	7	1	-2	0	-16	nt	nt	nt
CC(C)C(C(=O)O)N1C(=O)/C(=C/C=C/c2ccco2)SC1=S (stereo not given)	102*	1	-5	95*	98*	0	32*	37
CSc1nnc(N2C(=O)C(O)=C(C(=O)c3ccco3)C2c2ccccc2)s1 (stereo not given)	nt	nt	nt	53*	nt	nt	54*	70*
Brc1ccc(C2Nc3cccc4cccc(c34)N2)o1	65*	1	-8	55*	-1	-1	23	29
O=C(NN1C(=O)/C(=C/C=C/c2ccco2)SC1=S)c1ccncc1	99*	0	-1	80*	26	nt	30*	45*
CCOc1ccc(CN(C)C(=O)CNC(=O)c2ccc3ccccc3c2)cc1OC	nt	nt	nt	5	nt	nt	nt	nt
Cc1cc2ccccc2n1CCNC(=O)COc1ccccc1	6	0	-1	63*	-38	1	26	28
CC1=Nc2ccccc2/C1=C\c1nc(-c2ccc(F)cc2)oc1O	2	0	1	+	-22	-2	92*	141*
CC(C)(C)C(=O)Cn1ncc(Cl)c(Cl)c1=O	3	14	-1	nt	4	-1	nt	nt
COc1ccc(N2C(=O)/C(=C/c3ccc([N+](=O)[O-])cc3)C=C2c2ccccc2)cc1	10	0	-2	0	-8	-1	nt	nt
COc1ccccc1C1C2=C(CCCC2=O)N(CC(=O)O)C2=C1C(=O)CCC2	nt	nt	nt	47*	nt	nt	9	12
O=C(Nc1ccc2ccccc2c1)c1cn(-c2ccccc2)nc1-c1cccs1	-34	1	2	-3	-13	-2	nt	nt
Cc1ccnc(Nc2nc(-c3ccc(Cl)cc3)cs2)c1	nt	nt	nt	52*	nt	nt	2	-2
O=C(O)c1ccccc1NS(=O)(=O)c1cccc(C(F)(F)F)c1	12	0	0	5	9	-1	nt	nt
CCCCn1c(=O)[nH]c(=O)c2c1nc(-c1ccc3ccccc3c1)n2CC	9	1	-4	2	-14	8	nt	nt
O=c1[nH]c(S)c(/C=C2\C=Nc3ccccc32)s1	62*	0	-3	76*	-4	nt	86*	108*
CCCCN(C)CCCNC(=O)C1(O)c2ccccc2NC(=O)N1c1ccc(Cl)cc1 (stereo not given)	nt	nt	nt	-1	nt	nt	nt	nt
COCc1cc(CN2CCN(CCc3ccccc3)C(CCO)C2)ccc1OC (stereo not given)	nt	nt	nt	-4	nt	nt	nt	nt
Cn1c(N)c(C(=O)CSc2ccc3c(c2)OCCO3)c(=O)n(C)c1=O	14	0	-5	1	-20	-1	nt	nt
Cc1noc(C)c1C(=O)Nc1cccc2ncccc12	nt	nt	nt	-9	nt	nt	nt	nt
O=C(c1cccc(-n2cccc2)c1)N1CCN(S(=O)(=O)c2ccccc2)CC1	nt	nt	nt	51*	nt	nt	32*	88*
O=c1[nH]c2ccccc2nc1N1CCOCC1	12	1	-1	3	-15	-4	nt	nt

Screening data from PubChem.
